In PubChem BioAssay AID1274 (Emory University Molecular Libraries Screening Center, 2008):
Out of some 220,000 compounds screened, about 1,100 (0.5%) were called active.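 How the source made its calls: active means inhibition above about 30% (limit read from the data); inactive means the rest.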 Many of the other results were omitted from the sample, so actives are more common in it than they were.

The compounds below were run against Neutrophil cytosol factor 1 (Homo sapiens) (UniProt P14598) (assay: blockers of p47phox binding to p22phox – biochemical, uHTS, NADPH oxidase regulatory subunit, primary screen (AID 1274;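 further: 0% = p47phox with labelled peptide and 100% = labelled peptide alone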)). Conditions: p47phox/p22phox peptide binding, fluorescence polarization, 2 h; at 24.7 µM; hits give high values.
Sequence of Neutrophil cytosol factor 1 (Homo sapiens) (P14598 whole entry, looked up): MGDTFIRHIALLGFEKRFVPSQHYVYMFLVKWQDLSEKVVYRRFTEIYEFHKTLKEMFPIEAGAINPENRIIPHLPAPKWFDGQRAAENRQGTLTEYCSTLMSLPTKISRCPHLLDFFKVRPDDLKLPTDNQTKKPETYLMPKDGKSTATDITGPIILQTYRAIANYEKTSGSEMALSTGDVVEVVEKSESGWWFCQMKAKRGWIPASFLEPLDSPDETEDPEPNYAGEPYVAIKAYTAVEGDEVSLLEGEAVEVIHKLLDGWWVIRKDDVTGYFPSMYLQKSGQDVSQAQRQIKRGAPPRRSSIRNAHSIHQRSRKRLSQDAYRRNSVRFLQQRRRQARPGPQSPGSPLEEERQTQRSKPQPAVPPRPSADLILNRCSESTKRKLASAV
With `S=c1[nH]nc(Nc2ccccc2)s1` the inhibition was 6.03% (inactive).
With `CCNC(=S)N1CCC(c2nc3cc(C)c(C)cc3[nH]2)CC1` the inhibition was -2.83% (inactive).
`Cc1nc2nc(C)c(CCC(=O)N3CCN(c4ccccc4)CC3)c(C)n2n1` was tested, and the inhibition was 37.8% (active).
In the case of `Cc1cc(C)c2nc3nc(C)cc(C)c3c(N)c2c1`, the inhibition is reported as 35.3% (active).
`O=C(COc1ccc2oc3c(c2c1)CCCC3)Nc1ccccn1` was tested, and the inhibition was 178% (active).
In the case of `COc1ccc(NC(=O)c2ccccc2CC[N+](=O)[O-])cc1`, the inhibition is reported as -4.4% (inactive).
With `O=c1ccnc(Nc2ccc(Cl)cc2)[nH]1` the inhibition was -15.2% (inactive).
`O=C(/C=C/c1ccccc1)Nc1nnc(SCC(=O)c2ccc3ccccc3c2)s1` was tested, and the inhibition was -19.6% (inactive).
With `Cc1ccc(Cc2c(C)nc3nc(SCC(=O)NCCN4CCOCC4)nn3c2C)cc1` the inhibition was 2.55% (inactive).
In the case of `COc1ccc(-c2csc(-c3cccs3)n2)cc1OC`, the inhibition is reported as -15.5% (inactive).
With `Cc1nc2c(-c3ccc(F)cc3)c(C)nn2c(C)c1CCC(=O)N1CCN(c2ccccn2)CC1` the inhibition was -1.7% (inactive).
With `CCNc1ccc(C(=O)OCC(=O)N2c3ccccc3NC(=O)C2(C)C)cc1[N+](=O)[O-]` the inhibition was -6.42% (inactive).
`S=c1[nH]nc(NCCc2ccccc2)s1` was tested, and the inhibition was 35.4% (active).
`O=C(O)CCc1nc2cc(Cl)ccc2n(Cc2ccccc2)c1=O` was tested, and the inhibition was -13.1% (inactive).
In the case of `Cn1c(SCC(=O)Nc2cccc(O)c2)nnc1-c1ccc(S(=O)(=O)N2CCOCC2)cc1`, the inhibition is reported as 36.6% (active).
For `O=C(Nc1ccc(S(=O)(=O)N2CCOCC2)cc1)c1ccc2ncsc2c1`, the inhibition was -9.71% (inactive).
With `COc1ccc2[nH]c3ccc(OC)cc3c2c1` the inhibition was -9.23% (inactive).
For `Cc1nc2ncnn2c(C)c1CCC(=O)N1CCN(C(=O)c2ccco2)CC1`, the inhibition was 2.67% (inactive).
With `CCOC(=O)C1CCN(C(=O)c2oc3ccc(S(=O)(=O)N4CCCCCC4)cc3c2C)CC1` the inhibition was -9.11% (inactive).
With `Cc1ccc2cc(CN(c3ccc(C)c(C)c3)S(C)(=O)=O)c(=O)[nH]c2c1` the inhibition was -7.6% (inactive).
For `CCn1cc(C(=O)NCCCN2CCCCCC2)c(=O)c2cc(S(=O)(=O)N3CCc4ccccc4C3)ccc21`, the inhibition was -1.11% (inactive).
`Cc1ccc(-c2cc(C(=O)NCc3cn(C)nc3C)c3cc(Br)ccc3n2)cc1` was tested, and the inhibition was 31.9% (active).
For `CC(=O)OCc1cc(=O)n(C)c(=O)n1C`, the inhibition was 38.7% (active).
For `CN1CCC(=NNC(=O)CN(c2cccc(Cl)c2)S(C)(=O)=O)CC1`, the inhibition was 6.83% (inactive).
In the case of `COc1cc(C(F)(F)F)nc2c(Br)c(C(C)(C)C)nn12`, the inhibition is reported as 7.7% (inactive).
With `Cc1ccc(O)c(NC(=S)NC(=O)COc2ccc(Br)cc2)c1` the inhibition was -10.4% (inactive).
With `Cc1ccc2nc(-c3cccc(Br)c3)cc(C(=O)Nn3cnnc3)c2c1` the inhibition was -7.35% (inactive).
With `Cc1nn(Cc2ccccc2)c(C)c1C(=O)NCCN1C(=O)S/C(=C\c2ccc(F)cc2)C1=O` the inhibition was 19.6% (inactive).
With `O=c1[nH]n(-c2ccc([N+](=O)[O-])cc2)c(=O)c2ccccc12` the inhibition was 43.7% (active).
In the case of `C/C=C(\C)C(=O)N1CC2(CC(c3cccc(NC(=O)CCCCC)c3)=NO2)C[C@@H]1C(N)=O` (some centres not stated), the inhibition is reported as -4.05% (inactive).
`O=C(CCc1ccccc1)Nc1ncc([N+](=O)[O-])s1` was tested, and the inhibition was 41.8% (active).
In the case of `COc1ccc(SCCN2CCN(CC(C)C)CCC2=O)cc1`, the inhibition is reported as -5.09% (inactive).
`COc1ccc(Nc2nc(N)nc(CSC(=S)N3CCC(C)CC3)n2)cc1` was tested, and the inhibition was -5.99% (inactive).
With `CCn1c(CNS(=O)(=O)c2ccc(Cl)cc2)n[nH]c1=S` the inhibition was -6.22% (inactive).
For `O=S(=O)(NN=C1CCCCCCC1)c1ccc(Br)cc1`, the inhibition was -8.52% (inactive).
With `Cc1cc(C)n2nc(SCC(N)=O)nc2n1` the inhibition was -2.75% (inactive).
In the case of `O=C(NCc1ccccn1)c1c(O)c2c([nH]c1=O)CCCC2`, the inhibition is reported as -12.3% (inactive).
`COc1cccc(C(=O)Nc2ccc(N3CCCC3)cc2)c1` was tested, and the inhibition was -24.3% (inactive).
With `CCn1c(SCc2ccc(C)cc2)nnc1-c1nn(-c2ccccc2)ccc1=O` the inhibition was -13% (inactive).
For `COc1ccc2oc(-c3cccc(NC(=O)CSc4ccc(Cl)cc4)c3)nc2c1`, the inhibition was 152% (active).
`O=C(NN1C(=O)C2CCCCC2C1=O)c1ccco1` (configuration not stated) was tested, and the inhibition was 8.97% (inactive).
For `Cc1ccnc(Nc2nc3ccccc3s2)n1`, the inhibition was -4.23% (inactive).
In the case of `Cc1ccnc(NS(=O)(=O)c2ccc(NC(=O)c3ccc(S(=O)(=O)N(C)C)cc3)cc2)n1`, the inhibition is reported as 93.9% (active).
For `CC(C)Oc1ccc(C(=O)Nc2cc(=O)n(C)c(=O)n2C)cc1`, the inhibition was -14% (inactive).
With `COc1ccc(-c2ccnc(SCC(=O)N3CCOCC3)n2)cc1` the inhibition was -7.88% (inactive).
In the case of `CCc1nnc(NC(=O)c2c(O)c3c([nH]c2=O)CCCC3)s1`, the inhibition is reported as -3.43% (inactive).
For `COc1ccc(NC(=O)CCN2CCCC2)c(OC)c1`, the inhibition was -2.15% (inactive).
In the case of `CC1(C)CC(N2CCN(C(c3ccccc3)c3ccccc3)CC2)=CC(=[N+]2CCCCC2)C1`, the inhibition is reported as 30.8% (active).
In the case of `COc1ccc(Cl)cc1C(=O)NCc1cn(C)nc1C`, the inhibition is reported as -8.12% (inactive).
For `CC1Cc2ccccc2N1C(=O)CSc1nc2ccccc2o1` (configuration not stated), the inhibition was -13.1% (inactive).
For `CCOC(=O)c1ccc(S(=O)(=O)N(CCO)Cc2cc3cc(OC)c(OC)cc3[nH]c2=O)cc1`, the inhibition was -9.36% (inactive).
For `CCN1CCN(CCNC(=O)c2ccc(/C=C3/Sc4ccccc4N(Cc4cccc(C)c4)C3=O)cc2)CC1`, the inhibition was 102% (active).
`Cc1nc(C)c(-c2csc(NCCc3ccccc3)n2)s1` was tested, and the inhibition was -1.49% (inactive).
In the case of `CC1CCC(NC(=O)c2ccc(N3CCCC3=O)cc2)CC1` (configuration not stated), the inhibition is reported as -4.19% (inactive).
In the case of `Cc1ccc(OCC(=O)Nc2ccc(S(=O)(=O)Nc3ccccn3)cc2)cc1`, the inhibition is reported as 5.31% (inactive).
In the case of `CN(C)C(=O)CSc1n[nH]c(-c2ccco2)n1`, the inhibition is reported as -9.79% (inactive).
For `Cc1c(C(=O)N(Cc2ccccc2)Cc2cccnc2)cnn1-c1ccc(F)cc1`, the inhibition was -0.45% (inactive).
With `CCNC(=O)COC(=O)CCNC(=O)c1cccc(C)c1` the inhibition was -7.35% (inactive).
With `COc1ccccc1-n1ccnc1SCC(=O)NC(C)(C)C` the inhibition was 130% (active).
In the case of `c1csc(-c2nnc(COc3ncnc4sccc34)o2)c1`, the inhibition is reported as -9.61% (inactive).
In the case of `Cc1ccccc1CSc1nnc(CCCCCNC(=O)OC(C)(C)C)o1`, the inhibition is reported as -9.1% (inactive).
In the case of `COc1ccccc1CC(=O)Nc1ccc(F)cc1F`, the inhibition is reported as 6.55% (inactive).
With `CC(CNS(=O)(=O)c1ccc(Br)cc1)CN(C)C` (configuration not stated) the inhibition was 92% (active).
With `COC(C[C@@H](O)[C@H](C)[C@H](O)COCc1ccccc1)OC` the inhibition was -7.85% (inactive).
For `O=C(NCCc1c[nH]c2ccccc12)C(=O)NCC1CCCO1` (configuration not stated), the inhibition was -9.36% (inactive).
In the case of `Cc1nc2nc(SCC(=O)NCc3ccco3)nn2c(C)c1Cc1ccccc1`, the inhibition is reported as 39.5% (active).
With `CCN(CC(=O)NCCc1ccccc1)S(=O)(=O)c1ccccc1` the inhibition was -6.19% (inactive).
With `Cc1cc(-c2nc(C)c(-c3nnc(SCC(=O)Nc4ccccc4)n3C)s2)no1` the inhibition was -5.21% (inactive).
For `O=C(Nc1ccccc1N1CCOCC1)c1csc2c1CCCC2`, the inhibition was -2.28% (inactive).
`COc1cc(N2CCCC2)c(OC)cc1/C=C(/C#N)c1cccc(Br)c1` was tested, and the inhibition was 41.6% (active).
In the case of `O=C(CSC(=S)N1CCCCC1)c1c(F)cccc1F`, the inhibition is reported as -20.4% (inactive).
For `CCOc1ccc(-n2c(O)c(/C=N/Nc3nc(C)cc(C)n3)c3ccccc3c2=O)cc1`, the inhibition was -10.2% (inactive).
With `CC(=O)Oc1ccccc1C(=O)Nc1ncc([N+](=O)[O-])s1` the inhibition was -3.91% (inactive).
For `CC(C)N1CCC(N2CCN(Cc3cccnc3)CC2CCO)CC1` (configuration not stated), the inhibition was -4.11% (inactive).
`Cc1cccc2cc(CN(Cc3cccs3)C(=S)NCc3ccco3)c(=O)[nH]c12` was tested, and the inhibition was -184% (inactive).
In the case of `COCCCNC(=S)N1CCCC(c2nc3cc(C)c(C)cc3[nH]2)C1` (configuration not stated), the inhibition is reported as 33.6% (active).
With `O=S1(=O)CC/C(=N\Nc2ccc(F)cc2)c2ccsc21` the inhibition was -3.38% (inactive).
With `O=c1[nH]n2c(=O)c3c([nH]c2c1N=Nc1ccccc1)CCC3` the inhibition was 5.2% (inactive).
For `Cc1cccc(N2CC(C)Cn3c2nc2c3c(=O)n(CC(=O)OCc3ccccc3)c(=O)n2C)c1` (configuration not stated), the inhibition was -39.9% (inactive).
In the case of `O=C1/C(=C/c2cccs2)SC(=S)N1C1CCS(=O)(=O)C1` (configuration not stated), the inhibition is reported as 136% (active).
In the case of `CCOc1ccc2nc(C(=O)N3CCCC(C)C3)sc2c1` (configuration not stated), the inhibition is reported as -1.85% (inactive).
In the case of `Oc1c(CN2CCN(c3ccc(F)cc3)CC2)cc(Cl)c2cccnc12`, the inhibition is reported as 11.9% (inactive).
With `OC(CNCc1ccc2c(c1)OCO2)COc1ccccc1` (configuration not stated) the inhibition was -9.52% (inactive).
`Cc1ccc(C)c(-n2ccnc2SCC(N)=O)c1` was tested, and the inhibition was -6.63% (inactive).
With `C=CCC1(C#N)C(=S)NC(C)=C(C(=O)OCC)C1c1ccccc1` (configuration not stated) the inhibition was -0.89% (inactive).
For `Nc1nnn(CC(=O)N/N=C/c2ccc(O)cc2)n1`, the inhibition was -6.45% (inactive).
For `O=C(Nn1c(-c2ccc(Cl)cc2)nc2ccccc2c1=O)c1cccnc1Cl`, the inhibition was -7.54% (inactive).
With `CC1=NN(C(=O)c2ccccc2Br)C(O)(c2cccnc2)C1` (configuration not stated) the inhibition was 1.24% (inactive).
`Cc1ccc(S(=O)(=O)NCC(C)NS(C)(=O)=O)cc1` (configuration not stated) was tested, and the inhibition was 4.29% (inactive).
With `CC(C)NC(=S)N1CCN(C(c2ccccc2)c2ccccc2)CC1` the inhibition was -3.69% (inactive).
`OC(CN1C2=NCCCN2c2ccccc21)c1ccc(Br)cc1` (configuration not stated) was tested, and the inhibition was -5.7% (inactive).
With `O=C(CSc1ccc2nnc(-c3ccccc3)n2n1)N1CCCc2ccccc21` the inhibition was 9.14% (inactive).
For `O=C(Nc1ccc2c(c1)OCCO2)c1cnccn1`, the inhibition was 161% (active).
In the case of `N#CC1=C(N)N(c2ccccc2)C2=C(C(=O)CCC2)C1c1ccccc1` (configuration not stated), the inhibition is reported as -23.4% (inactive).
With `O=C(O)C1CCN(C(=O)c2cc(F)cc3c2OCOC3)CC1` the inhibition was -5.96% (inactive).
`COc1cccc(-n2c(SCC(=O)c3c[nH]c4ccccc34)nc3ccccc3c2=O)c1` was tested, and the inhibition was -14.5% (inactive).
For `O=C(Nc1ccc(S(=O)(=O)Nc2ncccn2)cc1)c1cncc(Br)c1`, the inhibition was -1.88% (inactive).
